Measured values: PubChem BioAssay (NCATS)
Records with an inconclusive call do not appear. Where a call stands in place of a potency, no number is given. Calls of active or inactive are those of the source. Calls come from the whole dose curve; as a rule, active = well fitted cell-killing curve with a large enough effect; inconclusive = small, poorly fitted or top-dose-only effect, or effect the other way; inactive = flat fitted curve, though single readings scatter.

These compounds were tested on OV90 (assay: Primary qHTS to identify gynecologic anti-cancer compounds using libraries of approved drugs and bioactive compounds (AID 1345084; note: nearly all actives have a fitted effect of over 55% in size)). Conditions: Gynecologic cancer cell panel viability, ATPlite luminescence, 48 h; series mostly up to 57.5 µM.
Procedure, shortened: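 Cytotoxicity screen measuring ATP content by luciferase luminescence. Each compound is applied at five concentrations for 48 h at 37 C with 5% CO2.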
Potency is the fitted concentration of half-maximal effect.

For `COc1cc2ncnc(Oc3ccc(CC(=O)Nc4cnn(C(C)C)c4)cc3)c2cc1OC`, which Potency is on record?
Its Potency is “inactive”.

For `C=C1C(=O)O[C@@H]2[C@H]3C(C)=CC(=O)C3=C(C)[C@@H](OC(=O)/C(C)=C\C)[C@H](O)[C@@H]12`, which Potency is on record?
Its Potency is “inactive”.

With `CC(C)(C)[C@H](NC(=O)c1ccc(N)c(Cl)c1)C(=O)N1CCC[C@H]1C(=O)N[C@H](C#N)CC(=O)O` as the compound, how does the Potency read?
The Potency was “inactive”.

`COCc1c(Cl)ccc2c1CC[C@H]2c1ncc[nH]1` was tested. Which Potency did it give?
Its Potency is “inactive”.

Which Potency does the source give for `O=c1cc(N2CCOCC2)nc2c3ccccc3ccn12` here?
The Potency was “inactive”.

With `CCOC(=O)c1csc(Nc2ccc(Cl)cc2)n1` as the compound, how does the Potency read?
The Potency was “inactive”.

With `CCN(CC)C(=O)c1ccc(Nc2nc(OCC3CCCCC3)c3[nH]cnc3n2)cc1` as the compound, how does the Potency read?
Its Potency is “inactive”.

With `CC(CCC1(O)OC2CC3C4CC=C5CC(O[C@@H]6O[C@H](CO)[C@@H](O[C@@H]7O[C@@H](C)[C@H](O)[C@@H](O)[C@H]7O)[C@H](O)[C@H]6O[C@@H]6O[C@@H](C)[C@H](O)[C@@H](O)[C@H]6O)CCC5(C)C4CCC3(C)C2C1C)CO[C@@H]1O[C@H](CO)[C@@H](O)[C@H](O)[C@H]1O` (some centres undefined) as the compound, how does the activity change, negative = cytotoxicity read?
The activity change, negative = cytotoxicity was -6.71% [at 11.6 µM] (inactive).

How did the Potency turn out when `Cc1ccc(-c2ncccn2)c(C(=O)N2C[C@H](COc3ccc(F)cn3)CC[C@H]2C)c1` was run?
Its Potency is “inactive”.

With `CN(C)CCN(Cc1ccc(-c2ccc(CNCCc3ccccc3)cc2)cc1)C(=O)CCC1CCCC1` as the compound, how does the Potency read?
Its Potency is 22.4 µM (active).

With `CCC(C)C(=O)OC1C(C)C2(O)C(C=C(CO)CC3(O)C(=O)C(C)=CC32)C2C(C)(C)C12OC(=O)C(C)C` (centres undefined) as the compound, how does the Potency read?
The Potency was “inactive”.

How did the activity change, negative = cytotoxicity turn out when `CC(C)NC(=O)N1CC[C@H](N=C2Nc3cc(F)ccc3N(CC(F)F)c3ccc(Cl)cc32)C1` was run?
The activity change, negative = cytotoxicity was 1.89% [at 11.6 µM] (inactive).

How did the Potency turn out when `O=C(Nc1nnc(-c2ccc3c(c2)OCCO3)o1)C1CCCCC1` was run?
Its Potency is “inactive”.

For `Cc1cc2ncc(C(=O)NCC(C)(C)NCC(=O)N3CCC[C@H]3C#N)cn2n1`, which Potency is on record?
Its Potency is “inactive”.
